What is called inhibition is the change of the read-out against control, counted positive when it falls.

Among all 190,000 compounds or so, about 1,300 (0.68%) were called active. Only a selection was taken, and actives are over-represented in it overall. Values without a mark were called inactive. Rule as the data show it: active = inhibition above about 50%; inactive = the rest.

Chain of Mannose-6-phosphate isomerase (Homo sapiens) (P34949 whole entry, looked up): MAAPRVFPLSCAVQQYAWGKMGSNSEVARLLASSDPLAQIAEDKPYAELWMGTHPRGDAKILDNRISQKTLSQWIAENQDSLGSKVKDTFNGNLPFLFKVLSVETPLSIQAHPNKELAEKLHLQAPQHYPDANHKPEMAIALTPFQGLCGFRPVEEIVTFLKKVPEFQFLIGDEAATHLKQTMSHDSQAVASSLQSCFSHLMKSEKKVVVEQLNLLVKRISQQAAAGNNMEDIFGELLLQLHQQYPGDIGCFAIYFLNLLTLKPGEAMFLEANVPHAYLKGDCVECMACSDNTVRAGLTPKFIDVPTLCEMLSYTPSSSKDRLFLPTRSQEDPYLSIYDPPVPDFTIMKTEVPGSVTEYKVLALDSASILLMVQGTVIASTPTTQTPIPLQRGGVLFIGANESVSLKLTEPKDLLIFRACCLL

This test concerns the target Mannose-6-phosphate isomerase (Homo sapiens) (UniProt P34949). In words: MPI inhibition at elevated mannose 6-phosphate – biochemical, fluorescence intensity, high mannose 6-phosphate, primary screen (AID 1220). Conditions: recombinant PMI enzyme, coupled fluorescence intensity; at 20 µM; hits give high values.
In the case of `CC1=C(C)CC(C(=O)N2CCN(Cc3ccccc3)CC2)C(C(=O)O)C1` (stereo unspecified), the inhibition was 9.2%.
`Cn1c(SCC(=O)Nc2cccc(Br)c2)nnc1-c1cc2ccccc2o1`: the inhibition is -14.1%.
For `Cc1cc(S(=O)(=O)N(Cc2ccc(C(C)C)cc2)CC2CCCO2)ccc1-n1cnnn1` (stereo unspecified), the inhibition was -1%.
As for `CCOc1cc(/C=C2\C(=O)N(Cc3ccc(C)cc3)C(C)=C2C(=O)OC)ccc1O`, the inhibition is 53.3% (active).
Consider `COc1ccc(NC(=O)CCC(=O)OCc2ccc(C(=O)Oc3ccc(Cl)cc3)cc2)cc1`, for which the inhibition is -5.2%.
The value for `CCCC(=O)c1cc(F)c(N2CCN(S(=O)(=O)c3ccccc3)CC2)cc1C` was 14.8%; that for `Clc1ccc(-c2cn3cc(Br)ccc3n2)cc1Cl` was -15.2%; that for `O=C(Nc1cccc2c1CCCC2)c1ccncc1` was -4%.
The value for `CSc1nc(-c2ccccc2)c(-c2ccccc2)[nH]1` was -9.1%.
Consider `Cc1cc(C)c(S(=O)(=O)n2nc(C)c(Br)c2C)c(C)c1`, for which the inhibition is -6.9%.
In the case of `CCc1sc(C(=O)NCCc2ccc(S(N)(=O)=O)cc2)cc1Br`, the inhibition is 7.3%.
Next, `c1ccc2c(-n3cccn3)cccc2c1`: -0.8%; `N#CC1=C(N)C(C#N)(C#N)C(c2cccnc2)C2CC(c3ccccc3)CC=C12` (stereo unspecified): 47.2%; `CC(C)C(=O)N(Cc1ccc(F)cc1)Cc1nc2ccccc2c(=O)[nH]1`: 4.6%.
The value for `CCOC(=O)C1(Cc2ccc(Cl)cc2)CCN(CCCn2cccn2)CC1` was 3.5%; that for `Cc1ccc(OCC(=O)NCc2ccco2)c([N+](=O)[O-])n1` was 1.9%; that for `O=c1c2ccccc2nc2ccc(N3CCOCC3)nn12` was 0.2%.
The value for `C/C(CCc1ccco1)=N\NC(=O)CNc1cccc2ccccc12` was 56% (active); that for `CC(C)CC(C(=O)NC1CCCC1)N(Cc1ccc2c(c1)OCO2)C(=O)c1snc(C(N)=O)c1N` (stereo unspecified) was 3.1%; that for `C=CCc1cccc(/C=N/c2ncccc2O)c1O` was 34.3%.
Turning to `Cc1cc(C)nc(NC(=O)c2cc(Br)ccc2Cl)n1`, the inhibition was -2.5%.
Next, `CCCc1nc(N)c(C#N)c(-c2cccnc2)c1CC`: 9.6%.
`O=[N+]([O-])c1ccc(N2CCN(CCO)CC2)c2ncccc12`: the inhibition was 65% (active).
Take `CCOc1cc(NC(=S)NCCCN2CCOCC2)c(OCC)cc1NC(=O)c1ccccc1C`: the inhibition was 47.3%.
As for `Cc1ccc(N=C2NC(=O)c3cc([N+](=O)[O-])ccc32)cc1`, the inhibition was 6.9%.
Next, `CCOCC(=O)Nc1nnc(COCC)s1`: -1.8%.
In the case of `O=C(CSCc1nc2ccccc2[nH]1)Nc1ccc(Oc2ccccc2)cc1`, the inhibition is 10.1%.
With `O=C(Cn1cncn1)NCCC(c1ccccc1)c1ccccc1`, the inhibition is 5.2%.
Take `COc1ccc2nc(N3CCC(C)CC3)c(C#N)cc2c1`: the inhibition was -5.3%.
The value for `Cc1ccc2[nH]c3c(=O)n(CCN4CCNCC4)cnc3c2c1` was 24.5%; that for `Cc1ccc(C2C(C#N)=C(N)Oc3c2sc2ccccc32)o1` (stereo unspecified) was 57.5% (active).
The value for `CCOc1cc(NC(=S)NCC2CCCO2)c(OCC)cc1NC(=O)c1ccccc1C` (stereo unspecified) was 5.7%.
For the compound `C=CCNC(=S)Nc1ccc2nsnc2c1`, the inhibition was 9.9%.
Regarding `CCNc1ccc(C(=O)OCC)cc1NC(=O)c1cccc(S(=O)(=O)N(C)c2ccccc2)c1`, the inhibition is 50.1% (active).
In the case of `NC(=O)C1=C[C@@H](c2ccc(C(F)(F)F)cc2)C[C@@H](OCCCCO)O1`, the inhibition was 57.4% (active).
`O=C(Cn1cnc2ccccc2c1=O)Nc1ccc2c(c1)OCO2`: the inhibition is 1%.
Next, `COC(=O)c1ccccc1OCCOc1ccccc1C(=O)OC`: 2.8%; `CC(C)CN(C(=O)CN1CCN(c2ccc(O)cc2)CC1)c1c(N)n(CC(C)C)c(=O)[nH]c1=O`: 52.3% (active); `CC(=O)Nc1c(S(=O)(=O)c2ccccc2)c2nc3ccccc3nc2n1Cc1ccccc1`: 7.9%.
As to `CCn1c(SCC(=O)c2ccc(C)cc2)nnc1-c1ccoc1C`, the inhibition is -13.6%.
Take `O=C(COc1cccc(C(F)(F)F)c1)N1CCN(c2ccc(O)cc2)CC1`: the inhibition is 50.6% (active).
The value for `CN(C)CCNC(=O)c1c(O)c2c([nH]c1=O)CCCC2` was 15.6%; that for `COCCNC(=O)CSc1nc2ccccc2c(=O)n1CCCC(=O)NCc1ccccc1` was -3%; that for `Cc1ccc(C=Nc2ccccc2C(N)=O)cc1` was 0.6%.
As for `CN(C)S(=O)(=O)c1cccc(NC(=S)Nc2cc(Cl)cc(Cl)c2)c1`, the inhibition was -6.4%.
In the case of `O=C(OCc1c(F)cccc1Cl)c1cnccn1`, the inhibition is 11.3%.
As for `CC1(C)CC(=O)C(C2c3ccccc3Oc3ccccc32)C(=O)C1`, the inhibition was 52.9% (active).
As to `COc1cccc(C2NC(=O)c3ccccc3O2)c1OCc1ccccc1F` (stereo unspecified), the inhibition was 19%.
The value for `Oc1c(Br)cc2oc3c(c2c1CNCc1ccccc1)CCCC3` was 2.3%; that for `CCc1ccc(N2CSC3=C(C#N)C(c4cccs4)CC(=O)N3C2)cc1` (stereo unspecified) was -68.6%.
For the compound `CC(C)Cn1ccc(=O)n(CC(C)C)c1=O`, the inhibition is 12%.
In the case of `NS(=O)(=O)c1ccc(C(=O)O)cc1`, the inhibition was -8%.
Take `CCOc1cc(CNCc2ccncc2)cc(Br)c1OCc1ccc(F)cc1`: the inhibition is 5.1%.
Regarding `COc1ccc(CNS(=O)(=O)NCc2ccc(OC)c(OC)c2)cc1`, the inhibition was -3.8%.
As to `Nc1c(O)ccc2c1C(=O)c1ccccc1C2=O`, the inhibition was 5.1%.
For `CCCCC(=O)OCC(=O)c1[nH]c(C)c(C(C)=O)c1C`, the inhibition was -12%.
For `CC(=O)NC(Cc1cc(C)ccc1C)C(=O)N1CCN(C(=O)c2ccccc2Br)CC1` (stereo unspecified), the inhibition is -3.4%.
On to `Oc1ccc(NC(=S)Nc2ccccc2)cc1`, for which the inhibition is 16.4%.
Next, `Cc1nn(-c2ccccn2)c2c1-c1nc(N3CCOCC3)ncc1CC2`: 57.5% (active).
With `COc1cc(/C=N/S(=O)(=O)CCc2ccccc2)cc(OC)c1O`, the inhibition is 61.1% (active).
With `Cn1cc(C(CC(=O)O)C(=O)O)c2ccccc21` (stereo unspecified), the inhibition is 4.1%.

The values above are taken from PubChem BioAssay AID1220 (Sanford-Burnham Center for Chemical Genomics, 2008).
